Measured values reported in PubChem BioAssay AID1159580 (chemical genetic matrix, 2015).
Several values for one entry are separate records, joined by “and”; a condition that tells them apart may be missing. Equal values may be shown once. Among all 5,500 compounds or so, about 2,000 (36%) were called active. About 18% were inconclusive and are not listed. No stated cut-off is given here; in the data, active means normalized growth mostly below about 0.91 (no sharp cut-off); inconclusive means no clear call, values can overlap the other calls; inactive means mostly above about 0.92. The list shows a part of the results.

Assay: chemical genetic growth profiling, strain panel (AID 1159580);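 further: tested at 20 µM; growth read once vehicle control cultures reached saturation at 30 °C; 1 = growth at the plate median or of vehicle wells; lower values mean less growth of the strain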
Settings: growth OD

Measured: normalized growth

COC(=O)COc1ccc(Cl)cc1Cl
inactive: S. cerevisiae deletion strains, locus YAL013W, strain DEP1, active compounds read low 1 | S. cerevisiae deletion strains, locus YBR021W, strain FUR4, active compounds read low 1.01 | S. cerevisiae deletion strains, locus YBR229C, strain ROT2, active compounds read low 1.01 | S. cerevisiae deletion strains, locus YCL029C, strain bik1, active compounds read low 1.02 | S. cerevisiae deletion strains, locus YDL035C, strain GPR1, active compounds read low 1.02 | S. cerevisiae deletion strains, locus YDL074C, strain BRE1, active compounds read low 1.03 | S. cerevisiae deletion strains, locus YDL101C, strain DUN1, active compounds read low 1.01 | S. cerevisiae deletion strains, locus YDL134C, strain PPH21, active compounds read low 1.01 | S. cerevisiae deletion strains, locus YDL185W, strain tfp1, active compounds read low 1.01 | S. cerevisiae deletion strains, locus YDL192W, strain arf1, active compounds read low 1.02 | S. cerevisiae deletion strains, locus YDR101C, strain arx1, active compounds read low 1.02 | S. cerevisiae deletion strains, locus YDR150W, strain NUM1, active compounds read low 1 | S. cerevisiae deletion strains, locus YDR162C, strain NBP2, active compounds read low 0.996 | S. cerevisiae deletion strains, locus YDR318W, strain mcm21, active compounds read low 1.02 | S. cerevisiae deletion strains, locus YDR388W, active compounds read low 1.02 | S. cerevisiae deletion strains, locus YDR502C, strain sam2, active compounds read low 1.02 | S. cerevisiae deletion strains, locus YEL061C, strain CIN8, active compounds read low 1 | S. cerevisiae deletion strains, locus YER110C, active compounds read low 1.01 | S. cerevisiae deletion strains, locus YER155C, strain BEM2, active compounds read low 1 | S. cerevisiae deletion strains, locus YER167W, strain BCK2, active compounds read low 1 | S. cerevisiae deletion strains, locus YGL078C, strain dbp3, active compounds read low 1.01 | S. cerevisiae deletion strains, locus YGL086W, strain mad1, active compounds read low 1 | S. cerevisiae deletion strains, locus YGL248W, strain PDE1, active compounds read low 1.01 | S. cerevisiae deletion strains, locus YGR078C, strain PAC10, active compounds read low 1.02 | S. cerevisiae deletion strains, locus YGR135W, strain pre9, active compounds read low 1.02 | S. cerevisiae deletion strains, locus YGR229C, strain SMI1, active compounds read low 1.01 | S. cerevisiae deletion strains, locus YGR252W, strain gcn5, active compounds read low 1.04 | S. cerevisiae deletion strains, locus YHR030C, strain SLT2, active compounds read low 1.01 and 1.04 | S. cerevisiae deletion strains, locus YHR079C, strain IRE1 (second series), active compounds read low 1.01 | S. cerevisiae deletion strains, locus YHR079C, strain IRE1, active compounds read low 1.03 | S. cerevisiae deletion strains, locus YHR094C, strain hxt1, active compounds read low 1.02 | S. cerevisiae deletion strains, locus YHR129C, strain ARP1, active compounds read low 1.01 | S. cerevisiae deletion strains, locus YHR200W, strain rpn10, active compounds read low 1.01 | S. cerevisiae deletion strains, locus YIL066C, strain RNR3, active compounds read low 1.02 | S. cerevisiae deletion strains, locus YIL073C, strain SPO22, active compounds read low 1.08 | S. cerevisiae deletion strains, locus YIL125W, strain kgd1, active compounds read low 1.01 | S. cerevisiae deletion strains, locus YIR030C, strain dcg1, active compounds read low 1.02 | S. cerevisiae deletion strains, locus YJL095W, strain BCK1, active compounds read low 1 and 1.05 | S. cerevisiae deletion strains, locus YJL134W, strain LCB3, active compounds read low 1 | S. cerevisiae deletion strains, locus YJL168C, strain set2, active compounds read low 1.02 | S. cerevisiae deletion strains, locus YJL187C, strain SWE1 (second series), active compounds read low 1.01 | S. cerevisiae deletion strains, locus YJR043C, strain POL32, active compounds read low 1.01 | S. cerevisiae deletion strains, locus YJR066W, strain TOR1, active compounds read low 0.975 | S. cerevisiae deletion strains, locus YJR075W, strain HOC1, active compounds read low 1.01 | S. cerevisiae deletion strains, locus YKL009W, strain mrt4, active compounds read low 1.03 | S. cerevisiae deletion strains, locus YKL068W, active compounds read low 1.01 | S. cerevisiae deletion strains, locus YKL085W, strain MDH1 (second series), active compounds read low 0.993 | S. cerevisiae deletion strains, locus YKL085W, strain MDH1, active compounds read low 0.993 | S. cerevisiae deletion strains, locus YKL190W, strain CNB1, active compounds read low 1.01 | S. cerevisiae deletion strains, locus YKR001C, strain vps1, active compounds read low 1.04 | S. cerevisiae deletion strains, locus YLR039C, strain RIC1, active compounds read low 1.02 | S. cerevisiae deletion strains, locus YLR058C, strain SHM2, active compounds read low 1.02 | S. cerevisiae deletion strains, locus YLR102C, strain apc9, active compounds read low 1.01 | S. cerevisiae deletion strains, locus YLR113W, strain HOG1, active compounds read low 0.974 | S. cerevisiae deletion strains, locus YLR262C, strain YPT6, active compounds read low 1.06 | S. cerevisiae deletion strains, locus YLR268W, strain sec22, active compounds read low 1.03 | S. cerevisiae deletion strains, locus YLR330W, strain CHS5, active compounds read low 1.01 | S. cerevisiae deletion strains, locus YLR342W, strain FKS1 (second series), active compounds read low 1.01 | S. cerevisiae deletion strains, locus YLR371W, strain rom2, active compounds read low 1.01 | S. cerevisiae deletion strains, locus YLR418C, strain cdc73, active compounds read low 1.04 | S. cerevisiae deletion strains, locus YML016C, strain PPZ1, active compounds read low 1.01 | S. cerevisiae deletion strains, locus YML032C, strain rad52, active compounds read low 1.02 | S. cerevisiae deletion strains, locus YML124C, strain tub3, active compounds read low 1.02 | S. cerevisiae deletion strains, locus YMR078C, strain ctf18, active compounds read low 1.03 | S. cerevisiae deletion strains, locus YMR223W, strain ubp8, active compounds read low 1.02 | S. cerevisiae deletion strains, locus YMR263W, strain SAP30, active compounds read low 1 | S. cerevisiae deletion strains, locus YMR307W, strain GAS1, active compounds read low 1.02 | S. cerevisiae deletion strains, locus YNL067W, strain RPL9B, active compounds read low 1 | S. cerevisiae deletion strains, locus YNL128W, strain TEP1, active compounds read low 1.01 | S. cerevisiae deletion strains, locus YNL153C, strain GIM3, active compounds read low 1.01 | S. cerevisiae deletion strains, locus YNL183C, strain NPR1, active compounds read low 0.969 | S. cerevisiae deletion strains, locus YNL233W, strain BNI4, active compounds read low 1 | S. cerevisiae deletion strains, locus YNL250W, strain rad50, active compounds read low 1.01 | S. cerevisiae deletion strains, locus YNL271C, strain bni1, active compounds read low 1 | S. cerevisiae deletion strains, locus YNL298W, strain CLA4, active compounds read low 1.04 | S. cerevisiae deletion strains, locus YNL307C, strain MCK1, active compounds read low 1.03 | S. cerevisiae deletion strains, locus YNL322C, strain KRE1, active compounds read low 1.01 | S. cerevisiae deletion strains, locus YNR052C, strain pop2, active compounds read low 1.03 | S. cerevisiae deletion strains, locus YOL006C, strain TOP1, active compounds read low 1.02 | S. cerevisiae deletion strains, locus YOL012C, strain htz1 1.19 | S. cerevisiae deletion strains, locus YOL147C, strain pex11, active compounds read low 1.01 | S. cerevisiae deletion strains, locus YOR061W, strain CKA2, active compounds read low 0.997 | S. cerevisiae deletion strains, locus YOR069W, strain VPS5, active compounds read low 1 | S. cerevisiae deletion strains, locus YOR136W, strain idh2, active compounds read low 1.02 | S. cerevisiae deletion strains, locus YOR144C, strain elg1, active compounds read low 1.02 | S. cerevisiae deletion strains, locus YOR184W, strain ser1, active compounds read low 1.03 | S. cerevisiae deletion strains, locus YOR231W, strain MKK1, active compounds read low 1.04 | S. cerevisiae deletion strains, locus YOR316C, strain cot1, active compounds read low 1.01 | S. cerevisiae deletion strains, locus YPL055C, strain LGE1, active compounds read low 1.02 | S. cerevisiae deletion strains, locus YPL241C, strain CIN2, active compounds read low 1 | S. cerevisiae deletion strains, locus YPL256C, strain CLN2, active compounds read low 1.05 | S. cerevisiae deletion strains, locus YPR119W, strain clb2, active compounds read low 1.01 | S. cerevisiae deletion strains, locus YPR141C, strain kar3, active compounds read low 1.01 | S. cerevisiae deletion strains, locus YPR163C, strain tif3, active compounds read low 1.02 | S. cerevisiae deletion strains, locus YPR167C, strain met16, active compounds read low 1.01 | S. cerevisiae deletion strains, strain wtn01, active compounds read low 1.01 | S. cerevisiae strains, strain wild type, active compounds read low 1
